The target in assay [1] is Progesterone receptor (Homo sapiens) (UniProt P06401). Description: qHTS assay to identify small molecule antagonists of the progesterone receptor (PR) signaling pathway (AID 1346795; active = well fitted inhibition curve with a large enough effect in the signal ratio in the repeat runs, not every such curve was filed as active; the % refers to the signal ratio; note: potency is the fitted concentration of half-maximal effect). The essentials: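 Antagonist mode with agonist R5020 at 1 nM final and 16 hr incubation at 37C. Reporter was beta-lactamase driven by UAS in HEK293T (PR-UAS-bla), 2% charcoal-stripped serum; signal from LiveBLAzer FRET substrate, 2 hr at room temperature.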
A general note: Quantitative high-throughput screening tests each substance at several concentrations.

The nature of assay [2]: qHTS assay to identify small molecule agonists of the progesterone receptor (PR) signaling pathway - cell viability counter screen (AID 1346799; calls by dose curve; note: nearly all actives have a fitted effect of over 45% in size; note: potency is the fitted concentration of half-maximal effect). Summed up:
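Cytotoxicity measured by CellTiter-Glo luminescence (30 min, RT) in the same wells as the PR beta-lactamase agonist read. Those HEK293T cells had 16 h compound treatment at 37 C in 2% charcoal-stripped FBS medium.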

Assay [3] can be described thus: qHTS assay to identify small molecule antagonists of the TGF-beta/Smad signaling pathway - cell viability counter screen (AID 1346824). Note: nearly all actives have a fitted effect of over 50% in size. Summed up:
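SBE-bla HEK 293T cells were plated overnight at 37 C, then given compounds in DMSO plus TGF-beta1 (added as 0.25 ng/mL solution) for 5 hr. After the bla read, CellTiter-Glo was added to the same wells and luminescence read after 30 min at room temperature.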

A short description of assay [4]: qHTS assay to identify small molecule agonists of the TGF-beta/Smad signaling pathway - cell viability counter screen (AID 1346829). Note: top concentration of the series differs between compounds; nearly all actives have a fitted effect of over 45% in size. The essentials:
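After overnight seating at 37 C and 5% CO2, reporter cells got compounds for 5 hr and FRET substrate for 2 hr; cell viability then came from CellTiter-Glo luminescence.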

The nature of assay [5]: Caspase-3/7 induction in HepG2 cells by small molecules, qHTS assay (AID 1346978). Note: nearly all actives have a fitted effect of over 15% in size. Note: potency is the fitted concentration of half-maximal effect. The essentials: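 Wild-type HepG2 cells (2,000/well) were settled 5 h at 37 C, 5% CO2, then exposed to compounds in DMSO for 17 h. Caspase-3/7 activity was read by luminescence 30 min after adding Caspase-Glo 3/7 reagent at room temperature.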
Assay [6] in a line: Caspase-3/7 induction in CHO-K1 cells by small molecules, qHTS cell viability counter screen (AID 1346979). Note: nearly all actives have a fitted effect of over 35% in size. Note: potency is the fitted concentration of half-maximal effect. Summed up:
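Cytotoxicity counter screen: CellTiter-Fluor added to compound-treated wild-type CHO-K1 cells at 16 h (37C, 5% CO2), fluorescence measured 1 h later; same wells as caspase-3/7 measurement.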

Assay [7] can be described thus: Caspase-3/7 induction in CHO-K1 cells by small molecules, qHTS assay (AID 1346980). Note: nearly all actives have a fitted effect of over 15% in size. Summed up: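 Wild-type cells were seeded at 1,500 per well and settled 5 hr at 37 C, 5% CO2, then exposed to DMSO-dissolved compounds for 17 hr. Caspase-Glo 3/7 reagent was added, and luminescence was read after 30min at room temperature.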
The nature of assay [8]: Caspase-3/7 induction in HepG2 cells by small molecules, qHTS cell viability counter screen (AID 1346981). Note: nearly all actives have a fitted effect of over 30% in size. Note: potency is the fitted concentration of half-maximal effect. Summed up:
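After a 5-hr attachment period at 37 C and 5% CO2, wild-type HepG2 cells received compounds in DMSO. Sixteen hours later CellTiter-Fluor was dispensed and the fluorescent signal quantified after a further hour.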

Assay [9] concerns the target Cytochrome P450 2D6 (Homo sapiens) (UniProt P10635). The assay is described as follows: Cytochrome P450 Family 2 Subfamily D Member 6 (CYP2D6) small molecule antagonists: luciferase reporter qHTS assay (AID 1671196). Note: nearly all actives have a fitted effect of over 50% in size. Note: potency is the fitted concentration of half-maximal effect. The essentials:
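Room-temperature luminescent CYP2D6 activity assay: compound preincubated 10 min with enzyme–substrate mix, NADPH-initiated reaction 1 h, detection reagent 20 min before reading.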
A general note: In a reporter assay the amount or activity of a reporter protein is the signal.

Assay [10] has as its target Cytochrome P450 2C19 (Homo sapiens) (UniProt P33261). Description: Cytochrome P450 Family 2 Subfamily C Member 19 (CYP2C19) small molecule antagonists: luciferase reporter qHTS assay (AID 1671197). Note: nearly all actives have a fitted effect of over 65% in size. Note: potency is the fitted concentration of half-maximal effect. Summed up: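 Inhibition of CYP2C19 was scored from loss of luminescence in a P450-Glo proluciferin substrate assay, NADPH-started and run 1 h at 37C, with ketoconazole as positive control.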

Assay [11] can be described thus: qHTS assay to identify small molecule agonists of the TGF-beta/Smad signaling pathway (AID 1346859; active = well fitted activation curve with a large enough effect in the signal ratio in the repeat runs, not every such curve was filed as active; the % refers to the signal ratio; note: series mostly up to about 77 µM). The essentials:
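Fluorescence (ex 405 nm; em 460 and 530 nm) was read 2 h after LiveBLAzer FRET substrate at RT. The preceding compound treatment of overnight-plated SBE-bla HEK293T cells lasted 5 h at 37 C.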

The nature of assay [12]: Human pregnane X receptor (PXR) small molecule agonists, qHTS cell viability counter screen (AID 1346977). Note: nearly all actives have a fitted effect of over 50% in size. The essentials:
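Same-well viability read: CellTiter-Fluor added after 23 hr compound exposure, fluorescence measured 1 hr later. Cells were PXR-Luc HepG2 seeded at 2,000/well in 5% charcoal-stripped FBS medium, rested 5 hr before dosing at 37 C.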

Assay [13] addresses Cytochrome P450 2C9 (Homo sapiens) (UniProt P11712). The assay is described as follows: Cytochrome P450 Family 2 Subfamily C Member 9 (CYP2C9) small molecule antagonists: luciferase reporter qHTS assay (AID 1671198). Note: nearly all actives have a fitted effect of over 50% in size. Note: potency is the fitted concentration of half-maximal effect. The essentials: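 CYP2C9 activity was measured with a P450-Glo proluciferin substrate. Enzyme–substrate mix was held with compound for 10 min at room temperature, then NADPH regeneration solution was added for 1 h at 37C. Luciferin product was read as luminescence.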

For assay [14], the target named is Thyrotropin-releasing hormone receptor (Homo sapiens) (UniProt P34981). The assay is described as follows: qHTS assay to identify small molecule antagonists of the thyrotropin-releasing hormone receptor (TRHR) signaling pathway (AID 1346877; active = well fitted inhibition curve with a large enough effect in the repeat runs, not every such curve was filed as active; note: series mostly up to about 51 µM). The essentials:
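Calcium signal in dye-loaded TRHR/HEK293 cells; compounds added 5 min before TRH (1 nM final); fluorescence monitored 3 min at 1 s steps.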

For assay [15] the target is unchanged. Description: qHTS assay to identify small molecule agonists of the thyrotropin-releasing hormone receptor (TRHR) signaling pathway (AID 1346891; calls by dose curve; note: series mostly up to about 58 µM). The essentials: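 Agonist-mode intracellular calcium readout: kinetic fluorescence over 3 min at 1 s intervals after compound addition to TRHR-HEK293 cells (18 h seeded, 2 h dye-loaded at 37 C). Fifteen concentrations, triplicates.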

Assay [16] concerns the target Nuclear receptor subfamily 1 group I member 2 (Homo sapiens) (UniProt O75469). Description: Human pregnane X receptor (PXR) small molecule agonists, qHTS assay (AID 1346982). Note: nearly all actives have a fitted effect of over 35% in size. Note: potency is the fitted concentration of half-maximal effect. The essentials:
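Tox21 qHTS; PXR-Luc HepG2; compounds pinned from DMSO; 24 hr, 37 C; ONE-Glo luciferase detection, 30 min room temperature.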

Assay [17] deals with Nuclear receptor subfamily 1 group I member 2 (Rattus norvegicus) (UniProt Q9R1A7). The assay is described as follows: Rat pregnane X receptor (rPXR) activation by small molecules, qHTS assay (AID 1346983). Note: nearly all actives have a fitted effect of over 20% in size. Particulars: rPXR luciferase reporter cells, One-Glo luminescence, 24 h; stronger effect = higher value. Summed up: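 Cell-based rPXR luciferase reporter assay, 2,000 cells per well, rested 5hr at 37 C before compound addition in DMSO, then 24 hr at 37 C. One-Glo reagent was added and luminescence read after 30 min at room temperature.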

In assay [18] the target is Nuclear receptor subfamily 1 group I member 2 (Homo sapiens) (UniProt O75469). The assay is described as follows: CYP3A4 induction through human pregnane X receptor (PXR) by small molecules, qHTS assay (AID 1346984). Note: nearly all actives have a fitted effect of over 40% in size. Summed up:
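Cells (DPX-2; HepG2 with PXR element plus CYP3A4-promoter luciferase) settled 5hr, then were treated 24hr at 37C. A 3hr, 3uM-final Luciferin-IPA step preceded luminescence measurement with One-Glo.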

The target is the same in assay [19]. The assay is described as follows: Human pregnane X receptor (PXR) activation by small molecules, qHTS assay (AID 1346985). Note: nearly all actives have a fitted effect of over 40% in size. The essentials:
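DPX-2 cells (HepG2 co-transfected with a PXR response element and a CYP3A4-promoter luciferase construct) were seeded at 2,000 per well, rested 5 hr at 37C, then exposed to DMSO-dissolved compounds for 24 hr. Activation was read as luciferase luminescence.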

The results in this text go back to PubChem BioAssay (Tox21).

Molecules are shown by their SMILES. Values joined by “and” are separate entries in the source; they are usually repeats but may differ in a detail not shown here. Equal entries are not always repeated. Inconclusive results are not listed. Some compounds were tested as several samples or in several runs, with calls that do not always agree. Active and inactive are the calls of the source. Unless noted, calls come from the whole dose curve; as a rule, active = well fitted curve in the direction sought with a large enough effect in the repeat runs; inconclusive = weak or mixed curves; inactive = no such curve, though single readings can be large; an effect the other way counts as inactive or inconclusive.
% is set by controls: 0 for no effect and ±100 for the full control effect.

Chain of Thyrotropin-releasing hormone receptor (Homo sapiens) (P34981 whole entry, looked up): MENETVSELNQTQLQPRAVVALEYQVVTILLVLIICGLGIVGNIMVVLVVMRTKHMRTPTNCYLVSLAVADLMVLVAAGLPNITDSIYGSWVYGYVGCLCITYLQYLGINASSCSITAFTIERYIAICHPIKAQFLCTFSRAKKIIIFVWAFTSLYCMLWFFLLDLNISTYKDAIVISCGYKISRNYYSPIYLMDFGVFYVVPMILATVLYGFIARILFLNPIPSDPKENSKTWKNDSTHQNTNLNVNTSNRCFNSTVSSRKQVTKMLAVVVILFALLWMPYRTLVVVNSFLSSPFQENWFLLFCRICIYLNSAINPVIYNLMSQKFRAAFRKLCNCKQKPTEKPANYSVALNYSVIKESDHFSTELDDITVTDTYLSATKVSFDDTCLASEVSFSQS
Chain of Cytochrome P450 2C9 (Homo sapiens) (P11712 whole entry, looked up): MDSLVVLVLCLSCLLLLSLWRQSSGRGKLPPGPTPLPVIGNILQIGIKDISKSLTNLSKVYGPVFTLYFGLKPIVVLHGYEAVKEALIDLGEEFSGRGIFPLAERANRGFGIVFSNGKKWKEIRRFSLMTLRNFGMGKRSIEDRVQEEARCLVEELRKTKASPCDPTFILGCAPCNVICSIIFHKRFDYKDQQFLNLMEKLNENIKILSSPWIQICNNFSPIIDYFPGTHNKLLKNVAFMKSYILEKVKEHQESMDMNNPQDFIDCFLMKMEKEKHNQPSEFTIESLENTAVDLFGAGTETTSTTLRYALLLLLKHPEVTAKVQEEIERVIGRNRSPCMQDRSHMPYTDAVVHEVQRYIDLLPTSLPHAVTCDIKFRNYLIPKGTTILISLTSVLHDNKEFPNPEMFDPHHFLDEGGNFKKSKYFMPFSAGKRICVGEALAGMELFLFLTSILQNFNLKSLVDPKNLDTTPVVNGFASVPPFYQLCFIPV
Chain of Nuclear receptor subfamily 1 group I member 2 (Homo sapiens) (O75469 whole entry, looked up): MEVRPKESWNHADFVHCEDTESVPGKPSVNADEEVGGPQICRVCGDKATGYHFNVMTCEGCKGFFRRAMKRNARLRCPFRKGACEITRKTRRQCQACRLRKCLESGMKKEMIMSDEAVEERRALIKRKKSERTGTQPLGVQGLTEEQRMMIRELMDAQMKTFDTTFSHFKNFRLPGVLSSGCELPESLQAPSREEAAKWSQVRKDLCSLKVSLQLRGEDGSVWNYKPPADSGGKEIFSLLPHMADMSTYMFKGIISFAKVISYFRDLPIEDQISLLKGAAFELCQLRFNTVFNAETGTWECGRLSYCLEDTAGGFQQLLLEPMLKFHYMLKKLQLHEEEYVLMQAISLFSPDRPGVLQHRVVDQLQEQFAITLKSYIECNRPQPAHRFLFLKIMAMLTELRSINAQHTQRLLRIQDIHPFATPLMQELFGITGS
Chain of Cytochrome P450 2D6 (Homo sapiens) (P10635 whole entry, looked up): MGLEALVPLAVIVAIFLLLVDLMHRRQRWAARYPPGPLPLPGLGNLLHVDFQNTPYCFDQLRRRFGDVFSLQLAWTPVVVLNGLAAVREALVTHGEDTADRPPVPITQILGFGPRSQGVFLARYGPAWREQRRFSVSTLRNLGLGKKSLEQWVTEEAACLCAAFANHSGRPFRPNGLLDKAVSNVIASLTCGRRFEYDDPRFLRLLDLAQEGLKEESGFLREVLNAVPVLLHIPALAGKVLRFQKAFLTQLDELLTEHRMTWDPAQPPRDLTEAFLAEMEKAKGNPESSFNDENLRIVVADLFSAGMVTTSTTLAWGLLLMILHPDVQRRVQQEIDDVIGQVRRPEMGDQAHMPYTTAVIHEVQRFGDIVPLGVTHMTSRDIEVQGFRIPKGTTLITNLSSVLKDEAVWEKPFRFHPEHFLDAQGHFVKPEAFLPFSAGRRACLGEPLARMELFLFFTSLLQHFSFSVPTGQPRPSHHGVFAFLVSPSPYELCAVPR
Chain of Cytochrome P450 2C19 (Homo sapiens) (P33261 whole entry, looked up): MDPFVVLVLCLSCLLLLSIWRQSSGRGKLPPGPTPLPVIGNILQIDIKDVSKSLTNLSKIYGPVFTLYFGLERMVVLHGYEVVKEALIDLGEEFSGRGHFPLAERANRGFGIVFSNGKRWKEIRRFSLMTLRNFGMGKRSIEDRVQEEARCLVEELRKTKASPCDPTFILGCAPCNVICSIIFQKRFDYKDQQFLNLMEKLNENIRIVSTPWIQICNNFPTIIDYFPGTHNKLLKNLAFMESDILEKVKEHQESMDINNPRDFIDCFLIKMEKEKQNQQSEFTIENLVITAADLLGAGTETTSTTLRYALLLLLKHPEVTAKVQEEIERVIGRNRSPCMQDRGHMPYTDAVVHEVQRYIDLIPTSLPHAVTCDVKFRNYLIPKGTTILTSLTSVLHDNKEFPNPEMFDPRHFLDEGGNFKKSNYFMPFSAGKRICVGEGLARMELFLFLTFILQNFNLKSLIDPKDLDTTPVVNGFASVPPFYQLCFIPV
Chain of Progesterone receptor (Homo sapiens) (P06401 whole entry, looked up): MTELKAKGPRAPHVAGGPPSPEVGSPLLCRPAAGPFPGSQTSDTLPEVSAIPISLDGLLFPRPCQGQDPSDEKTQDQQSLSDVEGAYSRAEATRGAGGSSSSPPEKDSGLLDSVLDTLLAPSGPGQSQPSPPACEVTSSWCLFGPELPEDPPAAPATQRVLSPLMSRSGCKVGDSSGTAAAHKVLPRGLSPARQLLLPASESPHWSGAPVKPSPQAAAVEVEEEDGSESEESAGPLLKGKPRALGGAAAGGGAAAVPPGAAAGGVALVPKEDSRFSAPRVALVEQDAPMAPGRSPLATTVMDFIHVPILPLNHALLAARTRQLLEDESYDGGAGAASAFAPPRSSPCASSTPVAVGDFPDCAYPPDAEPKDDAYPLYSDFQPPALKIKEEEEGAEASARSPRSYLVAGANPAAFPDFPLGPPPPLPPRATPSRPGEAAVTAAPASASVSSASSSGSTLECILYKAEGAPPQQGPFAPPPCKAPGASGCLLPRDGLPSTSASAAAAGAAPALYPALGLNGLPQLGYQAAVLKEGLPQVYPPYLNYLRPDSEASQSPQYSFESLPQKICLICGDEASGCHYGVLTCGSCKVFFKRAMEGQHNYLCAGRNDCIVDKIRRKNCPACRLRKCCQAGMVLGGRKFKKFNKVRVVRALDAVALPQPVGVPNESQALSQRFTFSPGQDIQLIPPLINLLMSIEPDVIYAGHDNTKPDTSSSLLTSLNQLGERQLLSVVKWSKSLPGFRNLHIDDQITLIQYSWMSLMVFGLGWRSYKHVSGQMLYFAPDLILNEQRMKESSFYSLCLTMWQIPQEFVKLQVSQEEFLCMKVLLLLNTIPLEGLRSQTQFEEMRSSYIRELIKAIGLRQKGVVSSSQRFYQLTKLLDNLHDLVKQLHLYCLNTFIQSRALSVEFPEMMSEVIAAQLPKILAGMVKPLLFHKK
Chain of Nuclear receptor subfamily 1 group I member 2 (Rattus norvegicus) (Q9R1A7 whole entry, looked up): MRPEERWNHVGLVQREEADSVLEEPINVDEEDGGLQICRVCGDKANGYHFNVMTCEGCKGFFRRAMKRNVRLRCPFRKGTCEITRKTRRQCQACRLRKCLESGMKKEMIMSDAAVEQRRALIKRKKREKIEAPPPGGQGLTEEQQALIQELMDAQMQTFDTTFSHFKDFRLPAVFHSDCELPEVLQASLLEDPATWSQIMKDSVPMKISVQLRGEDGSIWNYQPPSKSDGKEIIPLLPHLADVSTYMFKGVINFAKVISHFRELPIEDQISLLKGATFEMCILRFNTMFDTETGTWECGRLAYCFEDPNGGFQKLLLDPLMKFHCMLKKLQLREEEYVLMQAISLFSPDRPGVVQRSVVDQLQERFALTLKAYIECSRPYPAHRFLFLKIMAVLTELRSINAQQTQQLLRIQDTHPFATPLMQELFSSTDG

Take `COC(=O)[C@H]1[C@H]2C[C@@H]3c4[nH]c5cc(OC)ccc5c4CCN3C[C@H]2C[C@@H](OC(=O)c2cc(OC)c(OC)c(OC)c2)[C@@H]1OC`: the Potency result in [1], in assay [2], in assay [3], in [4], in [5] and in [7] was “inactive” throughout. The Potency was 30.6 µM (active) and 39.7 µM (active) and inactive in assay [6]; 44.5 µM (active) and inactive in assay [8]; 28.2 µM (active) and 9.19 µM (active) in assay [9]; 41.1 µM (active) and inactive in assay [10].
Turning to `CCC[C@H](N[C@@H](C)C(=O)N1[C@H](C(=O)O)C[C@@H]2CCCC[C@@H]21)C(=O)OCC`, the Potency entry in assay [1], in assay [2], in [3], in assay [4], in assay [12] and in assay [5] was “inactive” throughout. The Potency result in assay [6], in [7], in assay [8], in assay [9], in assay [10] and in [13] was “inactive” throughout. The result in [11] was inactive.
Regarding `CCN(CC)C(=S)SSC(=S)N(CC)CC`, the Potency in [1] was 0.237 µM (active); in [5], 611 nM (active) and 395 nM (active); in assay [16] it was 15.7 µM (active) and 10.6 µM (active); in [9] it was 32.5 µM (active); in assay [13], 6.33 µM (active) and 4.21 µM (active) and 4.36 µM (active). Besides, the Potency result in [2], in assay [3], in assay [4], in assay [14], in [15] and in [7] was “inactive” each time. In [8], the Potency entry was “inactive”. The compound was called inactive in assay [11].
In the case of `C[N+]1([O-])CCOCC1`, the Potency entry in assay [1], in [2], in assay [4], in assay [14], in assay [15] and in assay [5] was “inactive” each time. The Potency result in assay [6], in assay [7], in [8], in [16] and in [9] was “inactive” throughout. For the same compound, the compound was called inactive in assay [11]. Also, the Potency in [10] is 39.8 µM (active).
In the case of `O=S(=O)(O)c1ccc2nc(-c3ccccc3)[nH]c2c1`, the Potency result in [1], in assay [14], in [15], in [12], in [5] and in [7] was “inactive” in each case. Further, the Potency entry in assay [8], in assay [18] and in assay [19] was “inactive” each time. The Potency in assay [2] was 32.7 µM (active) and 8.41 µM (active); in assay [9] it was 21.4 µM (active) and 13.8 µM (active); in assay [10], 17 µM (active) and 9.77 µM (active); in assay [13], 33.9 µM (active) and 19.5 µM (active). Besides, in [11], the compound was classed as inactive. In addition, in assay [17], the max activation is -3.42% (inactive).
As to `CC(C)(C)c1cc(C(C)(C)C)c(O)c(C(C)(C)C)c1`, the Potency entry in [1], in assay [2], in assay [3], in [4], in assay [14] and in assay [15] was “inactive” in each case. Also, the Potency result in assay [12], in assay [5], in [7], in assay [8], in assay [9] and in [10] was “inactive” throughout. Besides, the outcome in assay [11] was inactive. Moreover, the Potency in assay [16] was 68.6 µM (active) and inactive; in [13], “inactive and 35.6 µM (active)”.
As for `Cc1occc(=O)c1OC(=O)C(C)C`, the Potency entry in assay [1], in [2], in assay [4], in [14], in [15] and in assay [12] was “inactive” in each case. In addition, the Potency entry in assay [5], in assay [6], in assay [7], in assay [8], in assay [9] and in [10] was “inactive” each time. The Potency result in [13] is “inactive”. Also, in assay [11], the outcome was inactive.
